Reference: publication PMC4552634, “A New Set of Chemical Starting Points with Plasmodium falciparum Transmission-Blocking Potential for Antimalarial Drug Discovery” (PLoS ONE, 2015)
Like-named read-outs stand apart in the source and are kept apart here. In all, about 13,000 compounds went through this assay and about 3,200 (25%) showed an effect of 50% or more. The list shows a part of the results.

Tested on: P. falciparum stage V gametocytes
Set-up: BacTiter-Glo ATP luminescence viability of purified stage V gametocytes in 384-well plates, per cent inhibition versus DMSO

Compound	% Inhibition (48 h, 5 µM; inhibitor) [%]	% Inhibition (48 h, 5 µM, inhibitor) [%]
N#Cc1ccc(CN2CCCN(Cc3cccc(NC(=O)c4ccc(-c5ccccc5)cc4)c3)CC2)cc1 [TCMDC-141838]	91.89	
O=C(Nc1ccc(Cl)cc1)c1ccc(CN2CCCN(Cc3cccc(F)c3)CC2)cc1 [TCMDC-136404]	-18.08	
Cc1ccc(CC(C)NC[C@H](O)c2cccc(Cl)c2)cc1 (stereo partly drawn) [TCMDC-131477]		11.62
CCOP(=O)(OCC)c1ccc(OC)c(-c2ccc[nH]2)c1 [TCMDC-139023]	22.96	
COC(=O)/C=C/C(=O)N[C@@H]1CC[C@@]2(O)[C@H]3Cc4ccc(O)c5c4[C@@]2(CCN3CC2CC2)[C@H]1O5 [TCMDC-125875]	50.91	
C#CCN1CCC2=C(C1)c1c(O)cc(C(C)CCCc3ccc(F)cc3)cc1OC2(C)C (stereo not drawn) [TCMDC-124277]	-40.47	
O=C(/C=C/c1ccc(Cl)c(Cl)c1)NCCCCCN1CCCN(C(=O)Nc2ccc(C(F)(F)F)cc2)CC1 [TCMDC-135757]	8.096	
Cc1cc(C)c(CC(C)NCC(O)c2cccc(C(F)(F)F)c2)c(C)c1 (stereo not drawn) [TCMDC-131460]	-4.216	
C[C@@H](CC1CCCCC1)NCc1ccccc1O [TCMDC-140305]	71.87	
CCN(CC)CCOC(=O)C(OC)(c1ccccc1)c1ccccc1 [TCMDC-131779]	18.56	
Cc1ccc(CC(C)NCC(O)c2cccc(C(F)(F)F)c2)c(C)c1 (stereo not drawn) [TCMDC-131465]	-0.5645	
CSc1ccc(C[C@@H](C)NC[C@H](O)c2cccc(Cl)c2)cc1 [TCMDC-131507]	10.96	
CNCCN(C)C(=O)Oc1c(Br)c(C)nc(C)c1-c1ccc(Oc2ccc(OC(F)(F)F)cc2)cc1 [TCMDC-137377]	86.68	
CNCCN(C)C(=O)Oc1c(Cl)c(C)nc(C)c1-c1ccc(Oc2ccc(OC(F)(F)F)cc2)cc1 [TCMDC-137384]	42.19	
Cc1nc(C)c(-c2ccc(Oc3ccc(OC(F)(F)F)cc3)cc2)c(OC(=O)N(CCNC(C)C)C(C)C)c1Br [TCMDC-132417]	109	
CNCCCN(C)C(=O)Oc1c(Br)c(C)nc(C)c1-c1ccc(Oc2ccc(OC(F)(F)F)cc2)cc1 [TCMDC-132416]	117.8	
COc1ccc(CC(C)NCC(O)c2cccc(Cl)c2)cc1C (stereo not drawn) [TCMDC-131505]	13.45	
CCc1ccc(CC(C)NCC(O)c2ccccc2)cc1 (stereo not drawn) [TCMDC-131463]	17.08	
CN1CC(c2ccc(Cl)c(Cl)c2)OC1=N (stereo not drawn) [TCMDC-137454]	1.442	
Cc1ccc(CC(C)NCC(O)c2cccc(C#N)c2)cc1 (stereo not drawn) [TCMDC-131451]	40.18	
CCC1(C)CC(CCNCc2ccccc2O)(c2ccc(C)cc2)CCO1 (stereo not drawn) [TCMDC-124003]	4.575	
COCCSc1ccc(CC(C)NCC(O)c2cccc(Cl)c2)cc1 (stereo not drawn) [TCMDC-131513]	22.33	
CCCCCCCCCCS(=O)(=O)N[C@H](COCc1cccc(Oc2ccccc2)c1)COP(=O)(O)OC [TCMDC-131877]	13.38	
CC(C)CCN1C(=O)C(NC(=O)Oc2ccccc2)C(=O)N(CC23CC4CC(CC(C4)C2)C3)c2ccccc21 (stereo not drawn) [TCMDC-137160]	-43.48	

Compound	% Inhibition (48 h, 5 µM; inhibitor) [%]	% Inhibition (48 h, 5 µM, inhibitor) [%]
CCCC(=O)c1c(O)c2ccccc2oc1=O [TCMDC-123881]	11.83	
Cc1ccc(C[C@@H](C)NC[C@H](O)c2cccc(C(F)(F)F)c2)cc1 [TCMDC-131449]	8.152	
[O-]c1n[n+](C2CCCCC2)no1 [TCMDC-138090]	57.64	
CCOC(C(=O)OCCN(C(C)C)C(C)C)(c1ccccc1)c1ccccc1 [TCMDC-131391]	-28.65	
COc1ccc(C[C@@H](C)NC[C@H](O)c2cccc(Cl)c2)cc1F [TCMDC-131516]		9.097
Cc1cccc(N2CCN(Cc3cc(Cl)ccc3O)CC2)c1C [TCMDC-123718]	-35.86	
Oc1cc2c(cc1CN1CCN(Cc3ccccc3)CC1)CCC2 [TCMDC-125104]	73.14	
Cc1ccc(C)c(N2CCN(Cc3ccccc3O)CC2)c1 [TCMDC-123518]	7.065	
COc1ccc(O)c(CN2CCN(c3cc(C)ccc3C)CC2)c1 [TCMDC-124056]	6.084	
CCN(CC)CCN1C(=O)C(O)(c2ccccc2Cl)c2c1cc(C(N)=O)cc2C(F)(F)F (stereo not drawn) [TCMDC-133544]	37.34	
COc1ccc(CC(C)NCC(O)c2cccc(Br)c2)cc1 (stereo not drawn) [TCMDC-131496]	20.1	
COc1ccc(C[C@@H](C)NC[C@H](O)c2cccc(Cl)c2)cc1F [TCMDC-131502]		8.677
CCOC(C(=O)OCC1CCCN1C)(c1ccccc1)c1ccccc1 (stereo not drawn) [TCMDC-131676]	62.64	
COC(C(=O)OCCC1CCCN1C)(c1ccccc1)c1ccccc1 (stereo not drawn) [TCMDC-131780]	73.28	
CCOC(C(=O)OCC1CCCN(C)C1)(c1ccccc1)c1ccccc1 (stereo not drawn) [TCMDC-131382]	13.79	
CCOC(C(=O)OCC1CCCN1C(C)C)(c1ccccc1)c1ccccc1 (stereo not drawn) [TCMDC-131750]	-3.502	
CCCCOC(C(=O)OCC1CCCN1C)(c1ccccc1)c1ccccc1 (stereo not drawn) [TCMDC-131730]	-23.33	
COC(C(=O)OCCC1CCCN1C)(c1ccccc1)C1CCCCC1 (stereo not drawn) [TCMDC-131374]	34.4	
Cc1ccc(CC(C)NCC(O)c2cccc(Br)c2)cc1 (stereo not drawn) [TCMDC-131444]	5.106	
CCN(CC)CCN1C(=O)C(O)(c2ccccc2Cl)c2c1cc(C#N)cc2C(F)(F)F (stereo not drawn) [TCMDC-132583]	-22.22	
CCCCCC(C)C(C)c1cc(OC(N)=O)c2c(c1)OC(C)(C)C=C2c1ccncc1 (stereo not drawn) [TCMDC-131796]	-24.09	
O=P(O)(O)Oc1c(Br)cc(Br)cc1-c1cc(Br)cc(Br)c1O [TCMDC-131736]	1.085	
COc1ccccc1CC(C)NCC(O)c1cccc(Cl)c1 (stereo not drawn) [TCMDC-131497]	-23.86	
COc1cc(NCCCNC(=O)c2cn(Cc3ccccc3)c3ccccc23)nc2ccccc12 [TCMDC-140140]	60.42	
